Assay results taken from PubChem BioAssay (Tox21).
Values joined by “and” are separate entries in the source; they are usually repeats but may differ in a detail not shown here. Equal entries are not always repeated. Records with an inconclusive call do not appear. Where a structure was tested more than once in an assay, its records may differ in their call. Active and inactive are the calls of the source. Unless noted, calls follow the shape of the dose curve; as a rule, active = well fitted curve in the direction sought with a large enough effect in the repeat runs; inconclusive = weak or mixed curves; inactive = no such curve, though single readings can be large; an effect the other way counts as inactive or inconclusive.

Assays:
[1] = qHTS RealTime-Glo MT Cell Viability Assay in HepG2 cells - 32 hour (AID 1224877); also: nearly all actives have a fitted effect of over 55% in size
Outline: (§1)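 Compound treatment began 5 h after plating HepG2 cells (600/well) with NanoLuc luciferase and prosubstrate. Plates stayed at 37 C for 40 h; luminescence was captured at six time points, 0 h through 40 h.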

[2] = A CellTox Green Cytotoxicity Assay to monitor cytotoxicity in HepG2 cells - 24 hour (AID 1224878); also: nearly all actives have a fitted effect of over 45% in size; also: potency is read from the fitted curve at half-maximal effect
Outline: (§2)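 Using 1536-well format, dye-containing HepG2 suspension was seeded, allowed 5 h at 37 C/5% CO2, dosed by pintool with compounds, positive and negative controls, and imaged for fluorescence across 40 h.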

[3] = A CellTox Green Cytotoxicity Assay to monitor cytotoxicity in HepG2 cells - 40 hour (AID 1224879); also: nearly all actives have a fitted effect of over 40% in size; also: potency is read from the fitted curve at half-maximal effect
Outline: as §2

[4] = qHTS RealTime-Glo MT Cell Viability Assay in HEK293 cells - 0 hour (AID 1224880); also: top concentration of the series differs between compounds; nearly all actives have a fitted effect of over 45% in size
Outline: (§3)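 Viable HEK293 cells reduce a cell-permeant prosubstrate; the product diffuses out and is consumed by NanoLuc in the medium to give light. Compounds went in after a 5 h incubation and plates were read over the treatment course.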

[5] = A CellTox Green Cytotoxicity Assay to monitor cytotoxicity in HEK293 cells - 32 hour (AID 1224881); also: nearly all actives have a fitted effect of over 40% in size
Outline: (§4)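 Fluorescence intensity, read at 0, 8, 16, 24, 32 and 40 h of compound treatment, reflected dye binding to DNA of dead HEK293 cells; compounds (23 nL, DMSO) were added 5 h after plating cells with reagent.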

[6] = A CellTox Green Cytotoxicity Assay to monitor cytotoxicity in HepG2 cells - 0 hour (AID 1224882); also: nearly all actives have a fitted effect of over 35% in size
Outline: as §2

[7] = A CellTox Green Cytotoxicity Assay to monitor cytotoxicity in HepG2 cells - 32 hour (AID 1224883); also: nearly all actives have a fitted effect of over 50% in size; also: potency is read from the fitted curve at half-maximal effect
Outline: as §2

[8] = A CellTox Green Cytotoxicity Assay to monitor cytotoxicity in HEK293 cells - 8 hour (AID 1224884); also: nearly all actives have a fitted effect of over 35% in size
Outline: as §4

[9] = qHTS RealTime-Glo MT Cell Viability Assay in HepG2 cells - 16 hour (AID 1224885); also: nearly all actives have a fitted effect of over 50% in size
Outline: as §1

[10] = qHTS RealTime-Glo MT Cell Viability Assay in HEK293 cells - 24 hour (AID 1224886); also: top concentration of the series differs between compounds; nearly all actives have a fitted effect of over 50% in size
Outline: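 Quantitative high-throughput screen of the Tox21 10K library in HEK293: cells and RealTime-Glo reagents plated together, compound added at 5 h, luminescence monitored through 40 h at 37 C.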

[11] = qHTS RealTime-Glo MT Cell Viability Assay in HEK293 cells - 8 hour (AID 1224887); also: top concentration of the series differs between compounds; nearly all actives have a fitted effect of over 50% in size
Outline: as §3

[12] = A CellTox Green Cytotoxicity Assay to monitor cytotoxicity in HEK293 cells - 16 hour (AID 1224888); also: nearly all actives have a fitted effect of over 35% in size
Outline: as §4

[13] = qHTS RealTime-Glo MT Cell Viability Assay in HepG2 cells - 0 hour (AID 1224889); also: nearly all actives have a fitted effect of over 50% in size
Outline: as §1

[14] = A CellTox Green Cytotoxicity Assay to monitor cytotoxicity in HepG2 cells - 8 hour (AID 1224890); also: nearly all actives have a fitted effect of over 45% in size
Outline: as §2

[15] = qHTS assay to identify small molecule antagonists of the estrogen receptor alpha (ER-alpha) signaling pathway using the BG1 cell line in the presence of 0.1 nM 17-beta-estradiol - cell viability counter screen (AID 1259241); also: nearly all actives have a fitted effect of over 40% in size
Outline: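 Estradiol-stimulated (0.1 nM) VM7Luc4E2 cells exposed to compounds 22 hr; viability measured by fluorescence of cleaved CellTiter-Fluor substrate after 30 min.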

[16] = qHTS assay to identify small molecule antagonists of the androgen receptor (AR) signaling pathway using the MDA cell line in the presence of 0.5 nM R1881 - cell viability counter screen (AID 1259242); also: nearly all actives have a fitted effect of over 45% in size
Outline: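 Viability of MDA-kb2 cells was multiplexed with the luciferase AR readout; after 16 hr with compounds and R1881 at 0.5 nM final, CellTiter-Fluor fluorescence was recorded.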

[17] = molecular target: Androgen receptor (Homo sapiens) (UniProt P10275); assay: qHTS assay to identify small molecule antagonists of the androgen receptor (AR) signaling pathway using the MDA cell line in the presence of 0.5 nM R1881 (AID 1259243); also: nearly all actives have a fitted effect of over 50% in size
Sequence of Androgen receptor (Homo sapiens) (P10275 whole entry, looked up): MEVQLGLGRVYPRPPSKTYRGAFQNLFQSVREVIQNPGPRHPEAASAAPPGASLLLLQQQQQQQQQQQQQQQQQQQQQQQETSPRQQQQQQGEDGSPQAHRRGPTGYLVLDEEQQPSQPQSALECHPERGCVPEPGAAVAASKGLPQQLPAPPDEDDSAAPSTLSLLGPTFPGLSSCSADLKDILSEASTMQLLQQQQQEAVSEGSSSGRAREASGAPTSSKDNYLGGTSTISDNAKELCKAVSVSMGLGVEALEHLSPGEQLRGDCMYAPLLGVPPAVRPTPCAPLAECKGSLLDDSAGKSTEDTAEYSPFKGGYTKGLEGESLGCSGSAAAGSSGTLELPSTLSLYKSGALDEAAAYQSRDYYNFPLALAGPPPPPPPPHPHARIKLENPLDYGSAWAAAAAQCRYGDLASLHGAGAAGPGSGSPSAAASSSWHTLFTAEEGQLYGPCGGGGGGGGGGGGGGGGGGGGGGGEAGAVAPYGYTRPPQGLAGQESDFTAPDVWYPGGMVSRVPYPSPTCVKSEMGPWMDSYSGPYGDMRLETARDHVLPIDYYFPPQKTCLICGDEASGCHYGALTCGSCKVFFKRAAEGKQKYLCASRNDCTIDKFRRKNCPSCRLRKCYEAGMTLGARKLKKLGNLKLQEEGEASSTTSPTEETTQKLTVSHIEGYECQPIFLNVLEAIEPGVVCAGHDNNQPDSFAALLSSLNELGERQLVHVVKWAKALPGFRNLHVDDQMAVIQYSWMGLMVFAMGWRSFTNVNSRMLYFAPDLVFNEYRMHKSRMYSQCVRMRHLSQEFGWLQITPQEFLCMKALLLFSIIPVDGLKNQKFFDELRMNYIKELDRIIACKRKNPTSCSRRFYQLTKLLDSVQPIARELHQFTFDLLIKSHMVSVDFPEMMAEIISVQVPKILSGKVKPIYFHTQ
Outline: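 Reporter cells cultured without CO2 receive test chemicals, then 0.5 nM R1881 final; after 16 hr at 37C, ONE-Glo is added and light output recorded.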

[18] = molecular target: Estrogen receptor (Homo sapiens) (UniProt P03372); assay: qHTS assay to identify small molecule antagonists of the estrogen receptor alpha (ER-alpha) signaling pathway using the BG1 cell line in the presence of 0.1 nM 17-beta-estradiol (AID 1259244); also: nearly all actives have a fitted effect of over 50% in size; also: potency is read from the fitted curve at half-maximal effect
Sequence of Estrogen receptor (Homo sapiens) (P03372 whole entry, looked up): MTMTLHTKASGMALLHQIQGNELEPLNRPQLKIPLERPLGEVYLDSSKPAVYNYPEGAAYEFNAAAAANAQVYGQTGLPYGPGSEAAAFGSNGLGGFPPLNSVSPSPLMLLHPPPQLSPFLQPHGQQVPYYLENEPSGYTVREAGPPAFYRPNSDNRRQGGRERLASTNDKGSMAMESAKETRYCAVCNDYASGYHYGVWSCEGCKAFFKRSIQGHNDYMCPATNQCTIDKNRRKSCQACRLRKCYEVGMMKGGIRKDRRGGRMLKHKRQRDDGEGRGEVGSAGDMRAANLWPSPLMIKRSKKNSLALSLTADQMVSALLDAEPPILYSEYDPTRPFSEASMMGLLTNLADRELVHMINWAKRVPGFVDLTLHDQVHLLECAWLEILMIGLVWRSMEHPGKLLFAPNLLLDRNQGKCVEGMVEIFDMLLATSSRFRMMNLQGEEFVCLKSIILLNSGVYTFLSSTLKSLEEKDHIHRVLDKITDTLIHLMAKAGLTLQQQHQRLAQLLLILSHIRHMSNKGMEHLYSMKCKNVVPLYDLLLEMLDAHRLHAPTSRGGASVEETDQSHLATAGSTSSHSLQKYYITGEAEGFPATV
Outline: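 Estradiol at 0.1 nM (final) stimulates the endogenous ER-alpha of VM7Luc4E2 cells carrying an ERE-driven luciferase; compounds are co-incubated 22 h at 37C and luciferase output quantified by luminescence.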

[19] = qHTS assay to identify small molecule HDAC inhibitors (AID 1259364); also: potency is read from the fitted curve at half-maximal effect
Outline: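 Read-out: luminescence of HDAC-Glo I/II reagent, 30 min RT, reflecting class I/II deacetylase activity in whole HCT-116 cells pre-exposed 2 h to DMSO-dissolved compounds.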

[20] = qHTS assay to identify small molecule phospholipidosis (PLD) inducers (AID 1259344; active = well fitted curve in the direction sought with a large enough effect; an effect the other way counts as inactive or inconclusive)
Outline: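 Fluorescent phospholipid staining (LipidTOX Red) measured by automated microscopy in fixed HepG2 cells after 24 h treatment; nuclei counterstained with Hoechst 33342; amiodarone as reference inducer.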

Measured: Potency

CCc1cccc(C)c1N
not listed: [19] | [20]
inactive: all other assays above

COS(C)(=O)=O
not listed: [17] | [19] | [20]
inactive: all other assays above

CC1=C(C)S(=O)(=O)CCS1(=O)=O
not listed: [17] | [19] | [20]
inactive: all other assays above

O=C(O)c1ccc2c(c1)C(=O)OC2=O
not listed: [19] | [20]
inactive: all other assays above

C=CCOC(=O)c1ccccc1C(=O)OCC=C
not listed: [17] | [19] | [20]
inactive: all other assays above

CCC(O)OC(O)CC (stereo not drawn)
not listed: [17] | [20]
inactive: all other assays above

C#C[C@]1(O)CC[C@H]2[C@@H]3CCC4=CC(=O)CC[C@@H]4[C@H]3CC[C@@]21C
not listed: [17]
inactive: all other assays above

CCCCCC1=CCCC1=O
not listed: [17] | [20]
inactive: all other assays above

O=C(O)CCCC[C@@H]1SC[C@@H]2NC(=O)N[C@@H]21
not listed: [17]
inactive: all other assays above

O=C1CCC(N2C(=O)c3ccccc3C2=O)C(=O)N1 (stereo not drawn)
not listed: [17] | [18] | [19]
inactive: all other assays above

O=C(O)c1cc(O)c(O)c(O)c1
not listed: [17] | [19]
inactive: all other assays above

CC(C)c1ccc(S(=O)(=O)O)cc1
not listed: [17] | [20]
inactive: all other assays above

OCCOCCN1CCN(C2=Nc3ccccc3Sc3ccccc32)CC1
not listed: [17] | [18] | [19]
inactive: all other assays above

C#CCN(C)Cc1ccccc1
not listed: [17]
inactive: all other assays above

c1ccc(OCCOc2ccccc2)cc1
active: [19] 27.3 µM
not listed: [17] | [20]
inactive: all other assays above

CC[C@H](C)C(=O)O[C@H]1C[C@@H](C)C=C2C=C[C@H](C)[C@H](CC[C@@H]3C[C@@H](O)CC(=O)O3)[C@H]21
active: [2] 24.9 µM and 10.7 µM | [3] 7.01 µM and 21.8 µM and 9.52 µM | [7] 11.1 µM and 17.3 µM and 9.52 µM
not listed: [17]
inactive: all other assays above

CCc1ccc(CCOc2ccc(CC3SC(=O)NC3=O)cc2)nc1 (stereo not drawn)
54.5 µM (active) and inactive: [18]
not listed: [17] | [19]
inactive: all other assays above

Fc1ccc(Br)cc1
not listed: [17] | [20]
inactive: all other assays above

CCCCCCCC(=O)OC
not listed: [17] | [20]
inactive: all other assays above

CCCCC(CC)COC(=O)CCCCC(=O)OCC(CC)CCCC (stereo not drawn)
inactive and 2.45 µM (active): [3] | [7]
not listed: [17] | [20]
inactive: all other assays above

CC(=O)Nc1ccccc1
not listed: [17]
inactive: all other assays above

CC1=CCC2CC1C2(C)C (stereo not drawn)
not listed: [17] | [19]
inactive: all other assays above

O=C(O)CCCCCCCCCCC(=O)O
active: [19] 21.9 µM and 21.7 µM
not listed: [17] | [20]
inactive: all other assays above

CN(C)CCCN
not listed: [17] | [20]
inactive: all other assays above

O=C=NCCCCCCN=C=O
not listed: [17] | [20]
inactive: all other assays above

CCCCC(CC)COC(=O)C(C#N)=C(c1ccccc1)c1ccccc1 (stereo not drawn)
not listed: [17] | [18] | [19]
inactive: all other assays above

COc1cc(Cc2cnc(N)nc2N)cc(OC)c1OC
not listed: [17]
inactive: all other assays above

C/C=C1/CC2C=CC1C2 (stereo not drawn)
not listed: [17] | [20]
inactive: all other assays above

CCCCN(CCCC)CCCC
not listed: [17] | [20]
inactive: all other assays above

COc1ccc(NC(C)=O)cc1N
inactive and 43.6 µM (active): [3] | [7]
inactive and 49 µM (active): [2]
not listed: [17] | [20]
inactive: all other assays above

CC(C)(N)CO
not listed: [17] | [20]
inactive: all other assays above
